These results are taken from the supplement of paper PMC7695840.

Where a name gives a salt, the structure may show the parent alone.

The assay deals with Staphylococcus aureus MW2 delta-mecA (mecA-). As to the kind of experiment: normalized GFP fluorescence (growth of mecA- strain) (fraction of control range); higher = more growth of mecA- strain. To be noted: compound concentration: 150 uM; cefoxitin: subinhibitory; fluorescent label: GFP. Put shortly: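 Pre-induced S. aureus MW2 cells with the gene (DsRed) and without it (GFP) were mixed 1:1 in LB holding a subinhibitory antibiotic dose set daily and grown on 150 μM compound (1.5% DMSO) in 1536-well plates, single replicate, for 20 h at 37 °C. DsRed (540/590) and GFP (485/520) readings were scaled per plate between single-strain control medians. Plates with high untreated ratios and rows with DsRed/GFP >10 were excluded.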
As for `COc1cccc2c1C(=O)c1c(O)c3c(c(O)c1C2=O)C[C@@](O)(C(C)=O)C[C@@H]3O[C@H]1C[C@H](N)[C@H](O)[C@H](C)O1`, the “normalized GFP fluorescence” value is -0.00425.

`COc1cccc2c1C(=O)c1c(O)c3c(c(O)c1C2=O)C[C@@](O)(C(=O)CO)C[C@@H]3O[C@H]1C[C@H](N)[C@@H](O)[C@H](C)O1`: the “normalized GFP fluorescence” value is -0.00778.

Turning to `C=CCCCCCCCCC(=O)O`, the “normalized GFP fluorescence” value is 0.13.

Take `NCCNCCNCCN`: the “normalized GFP fluorescence” value was found to be 0.763.

Regarding `Cc1cc(/C=C/c2ccc3cc(N(C)C)ccc3[n+]2C)c(C)n1-c1ccccc1`, the “normalized GFP fluorescence” value was -0.0128.

Turning to `CCC1=C(C)CN(C(=O)NCCc2ccc(S(=O)(=O)NC(=O)N[C@H]3CC[C@H](C)CC3)cc2)C1=O`, the “normalized GFP fluorescence” value amounted to 0.0961.

With `CN(C)[C@@H]1C(O)=C(C(N)=O)C(=O)[C@@]2(O)C(O)=C3C(=O)c4c(O)cccc4[C@@](C)(O)[C@H]3[C@H](O)[C@@H]12` [Oxytetracycline dihydrate], the “normalized GFP fluorescence” value stood at 0.0661.

As for `CCCCCOC(=O)Nc1nc(=O)n([C@@H]2O[C@H](C)[C@@H](O)[C@H]2O)cc1F` [Capecitabine (Xeloda)], the “normalized GFP fluorescence” value came to 0.0511.

With `CN(C)CCC=C1c2ccccc2C=Cc2ccccc21`, the “normalized GFP fluorescence” value worked out at 0.0981.

For `CC#C[C@]1(O)CC[C@H]2[C@@H]3CCC4=CC(=O)CCC4=C3[C@@H](c3ccc(N(C)C)cc3)C[C@@]21C`, the “normalized GFP fluorescence” value was 0.622.

With `Clc1ccc(COC(Cn2ccnc2)c2ccc(Cl)cc2Cl)cc1` (stereo not given) [Econazole nitrate (Spectazole)], the “normalized GFP fluorescence” value is -0.00195.

As for `CC(C)(C)NC[C@H](O)COc1nsnc1N1CCOCC1`, the “normalized GFP fluorescence” value was 0.208.

Take `CC1=C(C(=O)O)N2C(=O)[C@@H](NC(=O)[C@H](N)C3=CCC=CC3)[C@H]2SC1`: the “normalized GFP fluorescence” value amounted to 0.00153.

For `COc1cccc2c1C(=O)c1c(O)c3c(c(O)c1C2=O)C[C@@](O)(C(=O)CO)C[C@@H]3O[C@H]1C[C@H](N)[C@H](O)[C@H](C)O1` [Doxorubicin (Adriamycin)], the “normalized GFP fluorescence” value was -0.0343.

For `CN(Cc1ccc(C(C)(C)C)cc1)Cc1cccc2ccccc12` [Butenafine HCl], the “normalized GFP fluorescence” value was found to be 0.11.

In the case of `COc1cc2nc(N3CCN(C(=O)C4CCCO4)CC3)nc(N)c2cc1OC` (stereo not given) [Terazosin HCl (Hytrin)], the “normalized GFP fluorescence” value worked out at 0.321.

`C[C@@H](O)[C@H]1C(=O)N2C(C(=O)O)=C(SCCNC=N)C[C@H]12`: the “normalized GFP fluorescence” value is -0.0325.

As for `CO[C@H]1C[C@@H]2CC[C@@H](C)[C@@](O)(O2)C(=O)C(=O)N2CCCC[C@H]2C(=O)O[C@H]([C@H](C)C[C@@H]2CC[C@@H](O)[C@H](OC)C2)CC(=O)[C@H](C)/C=C(\C)[C@@H](O)[C@@H](OC)C(=O)[C@H](C)C[C@H](C)/C=C/C=C/C=C/1C`, the “normalized GFP fluorescence” value is 0.0214.

On to `CO/N=C(\C(=O)N[C@@H]1C(=O)N2C(C(=O)OC(C)OC(C)=O)=C(COC(N)=O)CS[C@H]12)c1ccco1` (stereo not given in full), for which the “normalized GFP fluorescence” value worked out at 0.0118.

As for `CC1(C)[C@@H](OC(=O)CCC(=O)O)CC[C@]2(C)[C@H]3C(=O)C=C4[C@@H]5C[C@@](C)(C(=O)O)CC[C@]5(C)CC[C@@]4(C)[C@]3(C)CC[C@@H]12`, the “normalized GFP fluorescence” value was 0.146.

For `COC(=O)C1=C(C)NC(C)=C(C(=O)OCCN2CCN(C(c3ccccc3)c3ccccc3)CC2)C1c1cccc([N+](=O)[O-])c1` (stereo not given), the “normalized GFP fluorescence” value was 0.002.

Consider `CC1=NN(c2ccc(C)c(C)c2)C(=O)/C1=N\Nc1cccc(-c2cccc(C(=O)O)c2)c1O`, for which the “normalized GFP fluorescence” value was -0.0259.

Turning to `Cc1cc(C(C)(C)C)c(O)c(C)c1CC1=NCCN1` [Oxymetazoline hydrochloride], the “normalized GFP fluorescence” value turned out to be 0.135.

Take `CO[C@H]1C[C@@H]2CC[C@@H](C)[C@@](O)(O2)C(=O)C(=O)N2CCCC[C@H]2C(=O)O[C@H]([C@H](C)C[C@@H]2CC[C@@H](O)[C@H](OC)C2)CC(=O)[C@H](C)/C=C(\C)[C@@H](O)[C@@H](OC)C(=O)[C@H](C)C[C@H](C)/C=C/C=C/C=C/1C` [Rapamycin (Sirolimus)]: the “normalized GFP fluorescence” value is 0.00415.

For `C[C@@H]1O[C@@H]1P(=O)(O)O`, the “normalized GFP fluorescence” value was 0.142.

`O=C1c2ccccc2C(=O)C1c1ccccc1` [Phenindione (Rectadione)]: the “normalized GFP fluorescence” value came to 0.0982.

Regarding `CO[C@@]1(NC(=O)Cc2cccs2)C(=O)N2C(C(=O)O)=C(COC(N)=O)CS[C@@H]21`, the “normalized GFP fluorescence” value worked out at 0.00393.

In the case of `CC1(C)[C@H](C(=O)O)N2C(=O)C[C@H]2S1(=O)=O`, the “normalized GFP fluorescence” value stood at 0.00608.

Regarding `Cc1ncc([N+](=O)[O-])n1CC(C)O` (stereo not given) [Secnidazole (Flagentyl)], the “normalized GFP fluorescence” value was 0.266.

In the case of `CCOC(=O)C1=C(C)NC(C)=C(C(=O)OCC)C1c1ccccc1/C=C/C(=O)OC(C)(C)C` [Lacidipine (Lacipil, Motens)], the “normalized GFP fluorescence” value was determined as 0.112.

`CNC1(C)C2CCC(C2)C1(C)C` (stereo not given): the “normalized GFP fluorescence” value was determined as 0.71.

As for `COCC1=C(C(=O)OC(C)OC(=O)OC(C)C)N2C(=O)[C@@H](NC(=O)/C(=N\OC)c3csc(N)n3)[C@H]2SC1` (stereo not given in full), the “normalized GFP fluorescence” value worked out at 0.00501.

Turning to `Oc1c(Cl)cc(Cl)c(Cl)c1Cc1c(O)c(Cl)cc(Cl)c1Cl`, the “normalized GFP fluorescence” value was 0.11.

On to `Nc1ccn([C@@H]2O[C@H](CO)[C@@H](O)[C@@H]2O)c(=O)n1`, for which the “normalized GFP fluorescence” value stood at 0.00362.

For `Nc1c(Br)cc(Br)cc1CN[C@H]1CC[C@H](O)CC1` [Ambroxol HCl], the “normalized GFP fluorescence” value turned out to be 0.21.

As for `CCC(C)(C)c1ccc(CC(C)CN2C[C@@H](C)O[C@@H](C)C2)cc1` (stereo not given in full), the “normalized GFP fluorescence” value was 0.099.

For the molecule `CN1CCC(=C2c3ccccc3CCc3cccnc32)CC1`, the “normalized GFP fluorescence” value is 0.396.

As for `COC(=O)[C@H](c1ccccc1Cl)N1CCc2sccc2C1`, the “normalized GFP fluorescence” value came out at 0.0333.

For `C[C@@H]1C[C@H]2[C@@H]3CCC4=CC(=O)C=C[C@]4(C)[C@@]3(F)[C@@H](O)C[C@]2(C)[C@@]1(O)C(=O)CO`, the “normalized GFP fluorescence” value was 0.309.

As for `Fc1ccc(C(c2ccc(F)cc2)N2CCN(C/C=C/c3ccccc3)CC2)cc1`, the “normalized GFP fluorescence” value came out at 0.0954.
